Consider 40 compounds from PubChem BioAssay (NCI).

The structures appear in SMILES notation. About 79,000 compounds went through this panel and 15% of them were active in at least one assay; those are over-represented in the sample as a whole. A number with no mark means an inactive call. Activity calls are given as the source filed them. Cut-off read from the data, not from the text of the source: active = growth inhibition above about 70%; inactive = the rest.

The first test in a line: NCI Yeast Anticancer Drug Screen. Data for the sgs1 mgt1 strain (AID 161).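 Note: 0% = growth of cultures given vehicle only.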 The conditions noted are these: S. cerevisiae sgs1 mgt1 strain, at 50.0 µM, stronger effect = higher value. In outline:
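Read-out: growth inhibition vs vehicle controls. Cells: mutant yeast strain deficient in DNA damage repair.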
Turning to `COc1cc(C(=O)C/C(CCC(=O)Nc2ccccc2[N+](=O)[O-])=N\NC(=O)CC#N)ccc1O`, the growth inhibition was -36.7%.

In the case of `CN=C(C#N)c1ccccc1`, the growth inhibition is -2.6%.

With `CC(=O)NC(Cc1cccc2ccccc12)C(=O)O` (centres undefined), the growth inhibition was -0.05%.

Take `C=CCc1cccc(CC=C)c1OCCN(CC)CC`: the growth inhibition is 17.6%.

For `CC1NC(C)SC(C)S1` (centres undefined), the growth inhibition was 0.15%.

As for `O=C(O)c1cccnc1Cl`, the growth inhibition is -9.9%.

As to `O=C(c1ccccc1)N1C(=S)N=C(Nc2ccccc2)C1=Nc1ccccc1`, the growth inhibition is -9.8%.

As to `CCCn1c(C)nc2cc(C(F)(F)F)cc(N)c21`, the growth inhibition is 1.55%.

As for `O=C1OC(=O)C2C3C=CC(CC3)C12` (centres undefined), the growth inhibition was -13.3%.

`COc1cc(/C=C2\C=Cc3ccccc32)ccc1N(C)C`: the growth inhibition is -6.85%.

On to `CN1C(=O)C(=O)OC1=C(c1ccccc1)c1ccccc1`, for which the growth inhibition was 0.85%.

Consider `CCCCNc1ccc(Cl)cc1`, for which the growth inhibition was -16.7%.

With `CCCCc1c2cnccc2c(CCCC)c2c1[nH]c1ccccc12`, the growth inhibition is 91.8% (active).

For the compound `CCCCCCCCCCC(=O)OCC`, the growth inhibition is -21.4%.

Consider `CCOC(=O)CN`, for which the growth inhibition was 2.15%.

With `COc1ccc(C2(C=O)NC(=O)NC2=O)cc1` (centres undefined), the growth inhibition was -13.5%.

`CC1=NN(C(=O)c2ccc(Cl)cc2)C(=O)/C1=C/c1ccccc1O`: the growth inhibition is -28.9%.

For `NC(=O)C1=CNCCC1`, the growth inhibition was -6.35%.

Regarding `O=C(O)C(Br)C(Br)C(=O)Nc1cccc2ccccc12` (centres undefined), the growth inhibition is 99.2% (active).

For `CCOc1nc2c(c(=O)n(C)c(=O)n2C)n1C`, the growth inhibition was -6.25%.

Consider `COc1ccc(-c2nc(-c3cc4c(ccc5ccccc54)oc3=O)cs2)cc1`, for which the growth inhibition is 1.45%.

Take `COc1cccc(C2c3cc4c(cc3OC(Nc3ccccc3)C2C)OCO4)c1OC` (centres undefined): the growth inhibition was -28.1%.

Regarding `CC1CCC(C)C(O)C1` (centres undefined), the growth inhibition was -19.1%.

On to `CC1(c2ccc[n+](Cc3ccccc3)c2)OCCO1`, for which the growth inhibition was -12.8%.

For the compound `COc1cccc(/C=C2/Sc3sc(C(C)=O)c(C)[n+]3C2=O)c1O`, the growth inhibition is 8.7%.

For the compound `CN1CCCC(C(=O)O)(c2ccccc2)CC1` (centres undefined), the growth inhibition is -19.2%.

On to `C1CCC(C2CCCC[N-]2)[N-]C1.C1CCC(C2CCCC[N-]2)[N-]C1.[Cl][Ru][Cl]` (centres undefined), for which the growth inhibition is 29.1%.

As for `CN(C)C1=c2c(=O)n(C)c(=O)n(C)c2=NC2C=CC=CN12` (centres undefined), the growth inhibition was 17.4%.

As to `CCOC(=O)C(NC(=O)/C=C\C(=O)O)C(C)C` (centres undefined), the growth inhibition was 2.55%.

Take `O=C(Nc1ccc(S(=O)(=O)NC2CCCCC2)cc1)OC(c1ccccc1)c1ccccc1`: the growth inhibition was 18.2%.

Regarding `COc1ccc2c(c1OC)C(=O)OC2(O)C1=NCCc2cc3c(cc21)OCO3` (centres undefined), the growth inhibition was 8.1%.

Turning to `C[N+]([O-])(Cc1ccccc1)c1ccccc1` (centres undefined), the growth inhibition was -15.2%.

`CCOc1ccc(N=Cc2cc(Br)ccc2O)cc1`: the growth inhibition was 1.5%.

With `NCCC1([N+](=O)[O-])CCNCC1`, the growth inhibition was -6.15%.

As to `COc1ccc(/C=N\S(=O)(=O)c2ccc(OC)cc2)cc1`, the growth inhibition is 15.1%.

With `OC1CCSc2ccccc21` (centres undefined), the growth inhibition was 23.9%.

Turning to `Cc1ccc(Cl)cc1NC(=O)Nc1ccc(Cl)c(Cl)c1`, the growth inhibition was -4.25%.

With `CC(O)C(=O)NN` (centres undefined), the growth inhibition is -4.95%.

For the compound `CC(C)C(C(=O)O)N(CC1(O)OCC(O)C(O)C1O)N=O` (centres undefined), the growth inhibition was -2.85%.

The next test in a line: NCI Yeast Anticancer Drug Screen. Data for the cln2 rad14 strain (AID 165).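 Note: 0% = growth equal to vehicle treated cultures.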 The conditions noted are these: S. cerevisiae cln2 rad14 strain, at 50.0 µM, stronger effect = higher value. In outline:
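Test compounds were added to cln2 rad14 yeast cultures; inhibition of growth was then determined by comparison with vehicle treatment.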
Take `COc1cc(C(=O)C/C(CCC(=O)Nc2ccccc2[N+](=O)[O-])=N\NC(=O)CC#N)ccc1O`: the growth inhibition is -11.4%.

Turning to `CN=C(C#N)c1ccccc1`, the growth inhibition was -28.9%.

As for `CC(=O)NC(Cc1cccc2ccccc12)C(=O)O` (centres undefined), the growth inhibition is -2%.

In the case of `C=CCc1cccc(CC=C)c1OCCN(CC)CC`, the growth inhibition is 10.2%.

With `CC1NC(C)SC(C)S1` (centres undefined), the growth inhibition is -16.1%.

Take `O=C(O)c1cccnc1Cl`: the growth inhibition was 14.4%.

Regarding `O=C(c1ccccc1)N1C(=S)N=C(Nc2ccccc2)C1=Nc1ccccc1`, the growth inhibition was -30.3%.

With `CCCn1c(C)nc2cc(C(F)(F)F)cc(N)c21`, the growth inhibition is -35.4%.

As for `NC1(C(=O)O)CCCc2ccccc21` (centres undefined), the growth inhibition is -1.7%.

As to `O=C1OC(=O)C2C3C=CC(CC3)C12` (centres undefined), the growth inhibition was -65%.

Turning to `COc1cc(/C=C2\C=Cc3ccccc32)ccc1N(C)C`, the growth inhibition is -54.4%.

For `CN1C(=O)C(=O)OC1=C(c1ccccc1)c1ccccc1`, the growth inhibition was -30.9%.

For `CCCCNc1ccc(Cl)cc1`, the growth inhibition is -27.9%.

Turning to `CCCCc1c2cnccc2c(CCCC)c2c1[nH]c1ccccc12`, the growth inhibition is 81.9% (active).

Consider `CCCCCCCCCCC(=O)OCC`, for which the growth inhibition is -1.85%.

Turning to `CCOC(=O)CN`, the growth inhibition was -0.4%.

As for `COc1ccc(C2(C=O)NC(=O)NC2=O)cc1` (centres undefined), the growth inhibition is 36%.

On to `CC1=NN(C(=O)c2ccc(Cl)cc2)C(=O)/C1=C/c1ccccc1O`, for which the growth inhibition was -7.55%.

Take `NC(=O)C1=CNCCC1`: the growth inhibition is 12.3%.

As to `O=C(O)C(Br)C(Br)C(=O)Nc1cccc2ccccc12` (centres undefined), the growth inhibition is 99.2% (active).

As to `CCOc1nc2c(c(=O)n(C)c(=O)n2C)n1C`, the growth inhibition is 8%.

In the case of `COc1ccc(-c2nc(-c3cc4c(ccc5ccccc54)oc3=O)cs2)cc1`, the growth inhibition was 15%.

As for `COc1cccc(C2c3cc4c(cc3OC(Nc3ccccc3)C2C)OCO4)c1OC` (centres undefined), the growth inhibition is 3.35%.

For `CC1CCC(C)C(O)C1` (centres undefined), the growth inhibition is 23.1%.

Consider `CC1(c2ccc[n+](Cc3ccccc3)c2)OCCO1`, for which the growth inhibition is -11.2%.

Turning to `COc1cccc(/C=C2/Sc3sc(C(C)=O)c(C)[n+]3C2=O)c1O`, the growth inhibition was -2.05%.

Consider `CN1CCCC(C(=O)O)(c2ccccc2)CC1` (centres undefined), for which the growth inhibition was -35.2%.

Take `C1CCC(C2CCCC[N-]2)[N-]C1.C1CCC(C2CCCC[N-]2)[N-]C1.[Cl][Ru][Cl]` (centres undefined): the growth inhibition was 6.8%.

Turning to `CN(C)C1=c2c(=O)n(C)c(=O)n(C)c2=NC2C=CC=CN12` (centres undefined), the growth inhibition is 4.15%.

For `CCOC(=O)C(NC(=O)/C=C\C(=O)O)C(C)C` (centres undefined), the growth inhibition was 23.9%.

For the compound `O=C(Nc1ccc(S(=O)(=O)NC2CCCCC2)cc1)OC(c1ccccc1)c1ccccc1`, the growth inhibition is 13.8%.

For the compound `COc1ccc2c(c1OC)C(=O)OC2(O)C1=NCCc2cc3c(cc21)OCO3` (centres undefined), the growth inhibition is 21.3%.

Regarding `C[N+]([O-])(Cc1ccccc1)c1ccccc1` (centres undefined), the growth inhibition is -20.9%.

Regarding `CCOc1ccc(N=Cc2cc(Br)ccc2O)cc1`, the growth inhibition was -0.5%.

In the case of `NCCC1([N+](=O)[O-])CCNCC1`, the growth inhibition was -14.7%.

Consider `COc1ccc(/C=N\S(=O)(=O)c2ccc(OC)cc2)cc1`, for which the growth inhibition is 8.8%.

As to `OC1CCSc2ccccc21` (centres undefined), the growth inhibition is 9.7%.

With `Cc1ccc(Cl)cc1NC(=O)Nc1ccc(Cl)c(Cl)c1`, the growth inhibition was -4.5%.

For `CC(O)C(=O)NN` (centres undefined), the growth inhibition is -13.6%.

Regarding `CC(C)C(C(=O)O)N(CC1(O)OCC(O)C(O)C1O)N=O` (centres undefined), the growth inhibition was 0.1%.
